Results taken from PubChem BioAssay AID1159580 (chemical genetic matrix, 2015).
Screen size: about 5,500 compounds; about 2,000 (36%) were called active. About 18% were inconclusive and are not listed. No stated cut-off is given here; in the data, active means normalized growth mostly below about 0.91 (no sharp cut-off); inconclusive means no clear call, values can overlap the other calls; inactive means mostly above about 0.92. Some of the results follow.

Assay: chemical genetic growth profiling, strain panel (AID 1159580);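 further: tested at 20 µM; growth read once vehicle control cultures reached saturation at 30 °C; 1 = growth at the plate median or of vehicle wells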
Conditions: S. cerevisiae deletion strains, growth OD
[1] = locus YDR150W, strain NUM1, stronger effect = lower value
[2] = locus YGR078C, strain PAC10, stronger effect = lower value
[3] = locus YGR229C, strain SMI1, stronger effect = lower value
[4] = locus YMR263W, strain SAP30, stronger effect = lower value
[5] = locus YNL322C, strain KRE1, stronger effect = lower value
[6] = locus YPL241C, strain CIN2, stronger effect = lower value
[7] = locus YHR030C, strain SLT2, stronger effect = lower value

Measured: normalized growth

Fc1ccc(CN(C2=NCCN2)c2c(Cl)cccc2Cl)cc1
inactive: locus YAL040C, strain CLN3, stronger effect = lower value 0.945 | locus YCL061C, strain MRC1 (second series), stronger effect = lower value 1.01 | [1] 1.06 | locus YDR363W, strain ESC2, stronger effect = lower value 1.02 | locus YER002W, strain NOP16, stronger effect = lower value 1.02 | [2] 0.984 | [3] 1.01 | [4] 0.995 | locus YNL128W, strain TEP1, stronger effect = lower value 1.1 | locus YNL175C, strain NOP13, stronger effect = lower value 1.01 | locus YNL197C, strain WHI3, stronger effect = lower value 1 | locus YNL224C, strain SQS1, stronger effect = lower value 1.01 | [5] 1 | locus YOR083W, strain WHI5 (second series), stronger effect = lower value 1.05 | [6] 0.997

CC(C)(CO)[C@@H](O)C(=O)NCCC(=O)O
inactive: [7] 1.06 | locus YHR079C, strain IRE1, stronger effect = lower value 1.04 | locus YJL095W, strain BCK1, stronger effect = lower value 1.03 | locus YJR066W, strain TOR1, stronger effect = lower value 0.964 | locus YLR113W, strain HOG1, stronger effect = lower value 1.05 | locus YNL183C, strain NPR1, stronger effect = lower value 0.999 | locus YOR231W, strain MKK1, stronger effect = lower value 1.09 | locus YPL256C, strain CLN2, stronger effect = lower value 1.09

O=C(O)C12CC3CC(CC(Br)(C3)C1)C2
inactive: locus YAL013W, strain DEP1, stronger effect = lower value 1 | locus YBR229C, strain ROT2, stronger effect = lower value 0.972 | locus YDL101C, strain DUN1, stronger effect = lower value 0.984 | locus YDL134C, strain PPH21, stronger effect = lower value 1.02 | [1] 0.982 | locus YEL061C, strain CIN8, stronger effect = lower value 0.987 | [2] 0.99 | [3] 1.01 | [7] 1.06 | locus YHR087W, strain rtc3, stronger effect = lower value 0.988 | locus YJL187C, strain SWE1, stronger effect = lower value 0.945 | locus YJR043C, strain POL32, stronger effect = lower value 1.01 | locus YJR075W, strain HOC1, stronger effect = lower value 0.996 | locus YKL190W, strain CNB1, stronger effect = lower value 1.01 | locus YLR039C, strain RIC1, stronger effect = lower value 1.04 | locus YLR058C, strain SHM2 (second series), stronger effect = lower value 1 | locus YLR085C, strain ARP6, stronger effect = lower value 0.963 | locus YLR262C, strain YPT6, stronger effect = lower value 1.1 | locus YML094W, strain GIM5, stronger effect = lower value 0.991 | locus YMR219W, strain ESC1, stronger effect = lower value 0.998 | [4] 0.993 | locus YMR307W, strain GAS1, stronger effect = lower value 0.997 | locus YNL153C, strain GIM3, stronger effect = lower value 0.994 | locus YNL298W, strain CLA4 (second series), stronger effect = lower value 0.992 | [5] 0.993 | locus YNR030W, strain Alg12, stronger effect = lower value 0.997 | locus YOL006C, strain TOP1, stronger effect = lower value 1.05 | locus YPL055C, strain LGE1, stronger effect = lower value 0.976 | [6] 0.994 | locus YPR135W, strain CTF4, stronger effect = lower value 1.14
